Laboratory results: PubChem BioAssay (NCI)
This is part of a sample that, as a whole, favours compounds with a hit. Of some 79,000 tested, about 15% had one in any assay. The source made the active and inactive calls. No stated cut-off is given here; in the data, active means growth inhibition above about 70%; inactive means the rest.

Assays:
[1] = NCI Yeast Anticancer Drug Screen. Data for the rad52 strain (AID 147);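 further: 0% = growth of vehicle-treated control cultures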; conditions: S. cerevisiae rad52 mutant growth inhibition, hits give high values
How it was run: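 Inhibition of yeast growth, referenced to vehicle controls, was the measured output for a strain with defective DNA damage repair.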

[2] = NCI Yeast Anticancer Drug Screen. Data for the wt1 strain (AID 149);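 further: 0% = growth of vehicle-treated wt1 cultures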; conditions: S. cerevisiae wt1 strain (SPY 50644) growth inhibition, hits give high values
How it was run: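 Yeast wt1 strain exposed to compounds; growth inhibition measured relative to vehicle-treated controls.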

[3] = NCI Yeast Anticancer Drug Screen. Data for the rad50EPP+ strain (AID 151);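 further: 0% = growth of vehicle-treated control cultures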; conditions: S. cerevisiae rad50 mutant strain, hits give high values
How it was run: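 Genetically defined yeast (rad50EPP+, DNA damage repair alteration) is grown with compound, and inhibition of growth is expressed relative to vehicle-treated controls.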

[4] = NCI Yeast Anticancer Drug Screen. Data for the rad50 strain (AID 155);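 further: 0% = growth of vehicle-only cultures of the same strain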; conditions: S. cerevisiae rad50 strain growth inhibition, hits give high values
How it was run: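 Yeast carrying a defined DNA repair defect were exposed to test compounds, and growth was compared with vehicle-treated controls to give percent inhibition.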

[5] = NCI Yeast Anticancer Drug Screen. Data for the mec2-1 strain (AID 157); conditions: S. cerevisiae mec2-1 strain, hits give high values
How it was run: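 Each compound was tested on mec2-1 yeast, a strain altered in DNA damage repair or cell cycle control. Growth inhibition is reported relative to vehicle.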

[6] = NCI Yeast Anticancer Drug Screen. Data for the rad14 strain (AID 159);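 further: 0% = growth of vehicle-treated control cultures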; conditions: S. cerevisiae rad14 strain growth inhibition, hits give high values
How it was run: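 Yeast cells carrying a defined DNA-repair defect were exposed to compounds, and growth inhibition was calculated relative to vehicle-treated control cultures.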

[7] = NCI Yeast Anticancer Drug Screen. Data for the sgs1 mgt1 strain (AID 161);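 further: 0% = growth of cultures given vehicle only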; conditions: S. cerevisiae sgs1 mgt1 strain, hits give high values
How it was run: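 Genetically altered yeast, compound exposure, growth inhibition relative to vehicle.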

[8] = NCI Yeast Anticancer Drug Screen. Data for the CLN2oe strain (AID 163);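 further: 0% = growth of vehicle-only control cultures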; conditions: S. cerevisiae CLN2oe strain, hits give high values
How it was run: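 First, the altered yeast strain was treated with each compound; second, its growth was measured; finally, inhibition was derived by comparison with vehicle controls.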

[9] = NCI Yeast Anticancer Drug Screen. Data for the cln2 rad14 strain (AID 165);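 further: 0% = growth equal to vehicle treated cultures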; conditions: S. cerevisiae cln2 rad14 strain, hits give high values
How it was run: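 Test compounds were added to cln2 rad14 yeast cultures; inhibition of growth was then determined by comparison with vehicle treatment.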

[10] = NCI Yeast Anticancer Drug Screen. Data for the bub3 strain (AID 167); conditions: S. cerevisiae bub3 mutant strain, hits give high values
How it was run: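 Compounds were applied to a genetically altered yeast strain carrying a cell-cycle control defect. Growth inhibition was scored against vehicle-treated controls.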

[11] = NCI Yeast Anticancer Drug Screen. Data for the wt2 strain (AID 169);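 further: 0% = growth of vehicle-treated yeast cultures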; conditions: S. cerevisiae wt2 strain growth inhibition, hits give high values
How it was run: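 The panel's yeast strains carry defined changes in DNA repair or cell cycle genes. Each strain is grown with compound, and growth loss is scored relative to vehicle.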

[12] = NCI Yeast Anticancer Drug Screen. Data for the mlh1 strain (AID 171);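 further: 0% = growth of vehicle-treated control cultures of the same strain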; conditions: S. cerevisiae mlh1 strain growth inhibition, hits give high values
How it was run: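 Inhibition values reflect reduced yeast growth in the presence of compound, referenced to vehicle controls, using a strain chosen for its alteration in DNA repair or cell cycle control.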

[13] = NCI Yeast Anticancer Drug Screen. Data for the sgs1 strain (AID 173);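 further: 0% = growth of vehicle-only control cultures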; conditions: S. cerevisiae sgs1 mutant, hits give high values
How it was run: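 Vehicle-treated cultures served as reference for growth inhibition of a yeast strain altered in DNA damage repair or cell cycle control after compound exposure.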

[14] = NCI Yeast Anticancer Drug Screen. Data for the mlh1 rad18 strain (AID 175); conditions: S. cerevisiae mlh1 rad18 strain growth inhibition, hits give high values
How it was run: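 Inhibition values reflect reduced growth of mutant yeast versus vehicle-treated controls following compound exposure; the mutations affect DNA damage repair.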

[15] = NCI Yeast Anticancer Drug Screen. Data for the rad18 strain (AID 177); conditions: S. cerevisiae rad18 mutant growth inhibition, hits give high values
How it was run: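 Steps: expose repair-mutant yeast to compound; measure growth; express as inhibition relative to vehicle control.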

[16] = at 5.0 µM (retest, dose inferred, filed as 0.5)
[17] = at 50.0 µM (retest, dose inferred, filed as 5.0)

Measured: growth inhibition

Cc1cccc2c1N=C(C(F)(F)F)CC2=O
active: [14]; [17] 71% | [14]; at 50.0 µM 76.8%
inactive: [1]; at 1.2 µM 4% | [1]; at 3.7 µM 7% | [1]; at 11.0 µM 10% | [1]; at 33.0 µM 20% | [1]; at 100.0 µM 46% | [2]; at 1.2 µM -2% | [2]; at 3.7 µM -1% | [2]; at 11.0 µM 2% | [2]; at 33.0 µM 1% | [2]; at 100.0 µM 31% | [3]; at 1.2 µM 2% | [3]; at 3.7 µM 3% | [3]; at 11.0 µM 10% | [3]; at 33.0 µM 33% | [3]; at 100.0 µM 48% | [4]; at 1.2 µM 9% | [4]; at 3.7 µM 15% | [4]; [16] -120% | [4]; at 11.0 µM 23% | [4]; at 33.0 µM 24% | [4]; [17] 9% | [4]; at 50.0 µM 43.7% | [4]; at 100.0 µM 46% | [5]; at 1.2 µM 2% | [5]; at 3.7 µM 1% | [5]; [16] -43% | [5]; at 11.0 µM -5% | [5]; at 33.0 µM 9% | [5]; [17] 40% | [5]; at 50.0 µM 35% | [5]; at 100.0 µM 54% | [6]; at 1.2 µM 3% | [6]; at 3.7 µM -5% | [6]; at 11.0 µM 0% | [6]; at 33.0 µM 7% | [6]; at 100.0 µM 39% | [7]; [16] -44% | [7]; [17] 65% | [7]; at 50.0 µM 45% | [8]; at 1.2 µM -5% | [8]; at 3.7 µM -3% | [8]; at 11.0 µM 3% | [8]; at 33.0 µM 8% | [8]; at 100.0 µM 43% | [9]; [16] -49% | [9]; [17] 45% | [9]; at 50.0 µM 49.6% | [10]; at 1.2 µM -2% | [10]; at 3.7 µM -2% | [10]; [16] -61% | [10]; at 11.0 µM -1% | [10]; at 33.0 µM 1% | [10]; [17] 33% | [10]; at 50.0 µM 25% | [10]; at 100.0 µM 37% | [11]; at 1.2 µM -2% | [11]; at 3.7 µM -2% | [11]; at 11.0 µM -1% | [11]; at 33.0 µM 6% | [11]; at 100.0 µM 40% | [12]; at 1.2 µM -1% | [12]; at 3.7 µM 2% | [12]; at 11.0 µM 1% | [12]; at 33.0 µM 8% | [12]; at 100.0 µM 38% | [13]; at 1.2 µM 1% | [13]; at 3.7 µM -2% | [13]; at 11.0 µM 0% | [13]; at 33.0 µM 27% | [13]; at 100.0 µM 48% | [14]; [16] -100% | [15]; at 1.2 µM 0% | [15]; at 3.7 µM 1% | [15]; at 11.0 µM 3% | [15]; at 33.0 µM 9% | [15]; at 100.0 µM 43%

O=C1CSC(=S)N1Cc1ccc(Cl)cc1Cl
active: [1]; at 11.0 µM 98% | [1]; at 33.0 µM 99% | [1]; at 100.0 µM 98% | [2]; at 11.0 µM 99% | [2]; at 33.0 µM 99% | [2]; at 100.0 µM 97% | [3]; at 3.7 µM 72% | [3]; at 11.0 µM 97% | [3]; at 33.0 µM 99% | [3]; at 100.0 µM 98% | [4]; at 11.0 µM 99% | [4]; at 33.0 µM 99% | [4]; [17] 98% | [4]; at 50.0 µM 99.1% | [4]; at 100.0 µM 98% | [5]; at 11.0 µM 93% | [5]; at 33.0 µM 99% | [5]; [17] 99% | [5]; at 50.0 µM 99.3% | [5]; at 100.0 µM 99% | [6]; at 11.0 µM 99% | [6]; at 33.0 µM 100% | [6]; at 100.0 µM 99% | [7]; [17] 99% | [7]; at 50.0 µM 99.4% | [8]; at 11.0 µM 96% | [8]; at 33.0 µM 99% | [8]; at 100.0 µM 98% | [9]; [17] 99% | [9]; at 50.0 µM 98.8% | [10]; at 11.0 µM 99% | [10]; at 33.0 µM 99% | [10]; [17] 98% | [10]; at 50.0 µM 99.3% | [10]; at 100.0 µM 99% | [11]; at 11.0 µM 100% | [11]; at 33.0 µM 100% | [11]; at 100.0 µM 99% | [12]; at 11.0 µM 99% | [12]; at 33.0 µM 99% | [12]; at 100.0 µM 99% | [13]; at 11.0 µM 99% | [13]; at 33.0 µM 99% | [13]; at 100.0 µM 99% | [14]; [17] 98% | [14]; at 50.0 µM 97% | [15]; at 11.0 µM 99% | [15]; at 33.0 µM 99% | [15]; at 100.0 µM 98%
inactive: [1]; at 1.2 µM -4% | [1]; at 3.7 µM 8% | [2]; at 1.2 µM 1% | [2]; at 3.7 µM 24% | [3]; at 1.2 µM 12% | [4]; at 1.2 µM -6% | [4]; at 3.7 µM 26% | [4]; [16] 29% | [5]; at 1.2 µM 1% | [5]; at 3.7 µM -1% | [5]; [16] 10% | [6]; at 1.2 µM 3% | [6]; at 3.7 µM 20% | [7]; [16] 41% | [8]; at 1.2 µM -10% | [8]; at 3.7 µM -11% | [9]; [16] 0% | [10]; at 1.2 µM -9% | [10]; at 3.7 µM 15% | [10]; [16] 14% | [11]; at 1.2 µM 12% | [11]; at 3.7 µM 55% | [12]; at 1.2 µM -13% | [12]; at 3.7 µM 8% | [13]; at 1.2 µM 2% | [13]; at 3.7 µM 33% | [14]; [16] 66% | [15]; at 1.2 µM -6% | [15]; at 3.7 µM 27%
